Shown are actives, neighbours in structure and some others; about 2.1% of the full set was active somewhere.
Casp6 inh: caspase-6 (human) enzyme inhibition; purified caspase-6, Z-VEID-R110 cleavage fluorescence; inhibition, % at 12.5 µM; actives 0.53% (n = 350,000); AID 686996;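 active = mean inhibition across replicates at least about 35%, with every replicate also reaching that limit, limit read from the data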
PfHsp90 set2: growth inhibition of yeast expressing Plasmodium Hsp90. actives 0.32% (n = 310,000). S. cerevisiae expressing PfHsp90, BacTiter-Glo ATP, 48 h; yeast lacking PDR1 and PDR3 efflux regulators. inhibition, % at 9.4 µM. AID 504621;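 active = every replicate shows inhibition above about 80%, whatever the replicate mean, limit read from the data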
SIRT5 block: sirtuin-5 (human) deacylase inhibition; Q9NXA8; inhibition, % at 15 µM; actives 1.1% (n = 330,000); Purified SirT5, succinyl-peptide AMC, trypsin-coupled fluorescence; in the data active = inhibition above about 15%
Target sequence (Q9NXA8 whole entry, looked up): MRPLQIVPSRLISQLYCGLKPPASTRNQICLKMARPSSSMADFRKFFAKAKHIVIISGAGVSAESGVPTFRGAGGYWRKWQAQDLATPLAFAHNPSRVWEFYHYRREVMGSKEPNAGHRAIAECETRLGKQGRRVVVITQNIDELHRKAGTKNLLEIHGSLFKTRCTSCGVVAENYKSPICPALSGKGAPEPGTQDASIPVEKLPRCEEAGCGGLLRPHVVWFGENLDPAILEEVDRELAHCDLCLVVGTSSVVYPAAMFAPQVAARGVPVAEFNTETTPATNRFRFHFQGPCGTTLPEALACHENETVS
ARNT TACC3 PPI: disruptors of human ARNT/TACC3 interaction | AlphaScreen His-ARNT PAS-B/GST-TACC3 binding, luminescence; TACC3 fragment carries E629A point mutation | inhibition, % at 9.99 µM | actives 0.66% (n = 390,000) | AID 623870;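 active = mean inhibition of replicates at least 50% and at least half of replicates each reaching 50%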
NSD2 HMT inh: blocks human histone methyltransferase NSD2; O96028; NSD2 peptide methylation, AlphaScreen, 120 min; inhibition, % at 12.5 µM; actives 0.54% (n = 310,000); in the data active = inhibition above about 50%
Each line names hits and unclear results; the compound was inactive in the other large screens; ! = not confirmed by another sample.

C=CCC[C@@H](CCCCC)OC(=O)/C=C/[C@H](O)[C@@H](O)C[C@H](O)CC=C	SIRT5 block 16 (no result: PfHsp90 set2, ARNT TACC3 PPI, NSD2 HMT inh)
O=C(NNc1ccccn1)C(=O)NNS(=O)(=O)c1ccc(F)cc1	ARNT TACC3 PPI 62.8 (no result: Casp6 inh, SIRT5 block)
COc1ccc(S(=O)(=O)Nc2ccc3c(c2)C(=O)N([C@@H](C)CO)C[C@@H](C)[C@H](CN(C)S(=O)(=O)c2ccc(Cl)cc2)OCCCC[C@@H](C)O3)cc1	SIRT5 block 16 (no result: PfHsp90 set2, NSD2 HMT inh)
O=C(COc1ccc(Cl)cc1)Nc1ccc(Cl)cn1	none (no result: Casp6 inh, SIRT5 block)
COc1ccc(S(=O)(=O)Nc2ccc3c(c2)C(=O)N([C@H](C)CO)C[C@H](C)[C@@H](CN(C)S(=O)(=O)c2ccc(C)cc2)OCCCC[C@H](C)O3)cc1	none (no result: PfHsp90 set2, NSD2 HMT inh)
COc1ccc(S(=O)(=O)Nc2cccc3c2O[C@@H](CN(C)S(=O)(=O)c2c(C)noc2C)[C@H](C)CN([C@H](C)CO)C3=O)cc1	SIRT5 block 102.0 (no result: PfHsp90 set2, NSD2 HMT inh)
CC(C)C#Cc1cnc2c(c1)C(=O)N([C@@H](C)CO)C[C@H](C)[C@@H](CN(C)C(=O)c1ccccc1)O2	none (no result: PfHsp90 set2, NSD2 HMT inh)
COc1ccc(S(=O)(=O)N(C)C[C@@H]2OCCCC[C@@H](C)Oc3ccc(NS(=O)(=O)c4ccc(Cl)cc4)cc3C(=O)N([C@H](C)CO)C[C@@H]2C)cc1	SIRT5 block 16 (no result: PfHsp90 set2, ARNT TACC3 PPI, NSD2 HMT inh)
O=C(NCC[C@@H]1CC[C@H](NC(=O)C2CCC2)[C@H](CO)O1)c1cc(Cl)cc(Cl)c1	none (no result: PfHsp90 set2, NSD2 HMT inh)
COc1ccc(NC(=O)Nc2ccc3c(c2)C(=O)N([C@H](C)CO)C[C@H](C)[C@H](CN(C)S(=O)(=O)c2ccc(F)cc2)OCCCC[C@@H](C)O3)cc1	none (no result: PfHsp90 set2, NSD2 HMT inh)
CC=Cc1ccc2n(c1=O)C[C@@H]1[C@@H](CO)[C@H](C(=O)NCC)[C@H]2N1Cc1ccccc1 (mixture of isomers)	none (no result: PfHsp90 set2, NSD2 HMT inh)
CCCC#Cc1cnc2c(c1)C(=O)N([C@@H](C)CO)C[C@H](C)[C@H](CN(C)C(=O)NCCC)O2	none (no result: PfHsp90 set2, NSD2 HMT inh)
COc1ccc(NC(=O)Nc2cccc3c2O[C@@H](CN(C)CC2CCCCC2)[C@H](C)CN([C@@H](C)CO)C3=O)cc1	none (no result: PfHsp90 set2, NSD2 HMT inh)
Cc1nn2c(N3CCN(C4CCCC4)CC3)cc(C(C)(C)C)nc2c1-c1ccccc1	none (no result: Casp6 inh, PfHsp90 set2, SIRT5 block)
O=C(C1CCOCC1)N1C[C@@H]2[C@H](c3ccccc31)[C@@H](CO)N2Cc1ccccc1F	none (no result: PfHsp90 set2, NSD2 HMT inh)
CCCNC(=O)C1(C)CCCN(C(=O)C2(c3ccc(Cl)cc3)CCCC2)C1 (centres undefined)	SIRT5 block 29.9 (no result: PfHsp90 set2, ARNT TACC3 PPI)
COc1ccc(S(=O)(=O)N(C)C[C@H]2Oc3cc(C#CC4CCCCC4)ccc3S(=O)(=O)N([C@H](C)CO)C[C@H]2C)cc1	none (no result: PfHsp90 set2, NSD2 HMT inh)
COC(=O)C1(Cc2cc(-c3cccc(Br)c3)no2)CCN(C(=O)OC(C)(C)C)CC1	none (no result: NSD2 HMT inh)
CCOCCCNc1nc(C(F)(F)F)nc2c1nnn2Cc1ccccc1Cl	none
CCC(=O)N(C)C[C@H]1Oc2ncc(-c3ccc(C(=O)N(C)C)cc3)cc2C(=O)N([C@H](C)CO)C[C@H]1C	none (no result: PfHsp90 set2, NSD2 HMT inh)
Cc1ccnc(NC(=O)CCC(=O)N(Cc2ccco2)C(C(=O)NC(C)C)c2ccc(F)cc2)c1 (centres undefined)	SIRT5 block 99.9
C[C@H](CO)N1C[C@H](C)[C@@H](CN(C)CC2CCCCC2)Oc2ccc(NC(=O)Cc3ccccc3)cc2CC1=O	none (no result: PfHsp90 set2, NSD2 HMT inh)
C[C@H](CO)N1C[C@H](C)[C@@H](CN(C)S(=O)(=O)c2ccc3c(c2)OCCCO3)OCc2cn(nn2)CCCC1=O	Casp6 inh 47! (no result: PfHsp90 set2, NSD2 HMT inh)
CCCn1c(=O)c2c(nc3n2CCCN3Cc2ccccc2)n(C)c1=O	ARNT TACC3 PPI 49
CC(C)CCNC(=O)C1CCN(S(=O)(=O)c2ccc3nc4c(c(C(=O)O)c3c2)CCCCC4)CC1	none
NC(=O)C1CCN(C2=C(NS(=O)(=O)c3ccc(Br)cc3)C(=O)c3ccccc3C2=O)CC1	NSD2 HMT inh 52.2
O=C(O)c1ccc(NC(=O)c2cccc(C(=O)Nc3ccc(C(=O)O)cc3)c2)cc1	SIRT5 block 33
Cc1cc(C)cc(OCCNC(=O)c2cc(S(=O)(=O)N3CCOCC3)ccc2F)c1	SIRT5 block 17.4
O=C(C1CCCC1)N1CCCCN2[C@H](C1)[C@H](c1ccc(C#CC3CC3)cc1)[C@@H]2CO	none (no result: PfHsp90 set2, NSD2 HMT inh)
COc1ccc(CCNC(=O)C23CCC(C)(C(=O)C2=O)C3(C)C)cc1OC (centres undefined)	none
CCOC(=O)C1=C(c2ccccc2)N=c2sc(=Cc3cc(OC)c(OC)c(OC)c3)c(=O)n2C1c1cccs1 (centres undefined)	SIRT5 block 16 (no result: PfHsp90 set2, ARNT TACC3 PPI, NSD2 HMT inh)
O=C(Nc1ccsc1C(=O)O)c1ccc(Cl)cc1	ARNT TACC3 PPI active
O=C(NN1C(=O)/C(=C\c2ccc(O)c([N+](=O)[O-])c2)SC1=S)c1ccccc1Cl	PfHsp90 set2 104 (no result: NSD2 HMT inh)

From PubChem BioAssay
